Screening results deposited in PubChem by University of Kansas High Throughput Screening Laboratory.
The entries come from a sample that favours hits as a whole.
mHTT-CaM PPI inh: mHTT-calmodulin interaction abrogation. P42858. AlphaScreen His-mHTT/GST-CaM binding, luminescence. inhibition, % at 15 µM. hit rate 3.6% among 190,000;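 note: 0% = both proteins with DMSO and 100% = one protein alone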
Target sequence (P42858 whole entry, looked up, stated change not applied): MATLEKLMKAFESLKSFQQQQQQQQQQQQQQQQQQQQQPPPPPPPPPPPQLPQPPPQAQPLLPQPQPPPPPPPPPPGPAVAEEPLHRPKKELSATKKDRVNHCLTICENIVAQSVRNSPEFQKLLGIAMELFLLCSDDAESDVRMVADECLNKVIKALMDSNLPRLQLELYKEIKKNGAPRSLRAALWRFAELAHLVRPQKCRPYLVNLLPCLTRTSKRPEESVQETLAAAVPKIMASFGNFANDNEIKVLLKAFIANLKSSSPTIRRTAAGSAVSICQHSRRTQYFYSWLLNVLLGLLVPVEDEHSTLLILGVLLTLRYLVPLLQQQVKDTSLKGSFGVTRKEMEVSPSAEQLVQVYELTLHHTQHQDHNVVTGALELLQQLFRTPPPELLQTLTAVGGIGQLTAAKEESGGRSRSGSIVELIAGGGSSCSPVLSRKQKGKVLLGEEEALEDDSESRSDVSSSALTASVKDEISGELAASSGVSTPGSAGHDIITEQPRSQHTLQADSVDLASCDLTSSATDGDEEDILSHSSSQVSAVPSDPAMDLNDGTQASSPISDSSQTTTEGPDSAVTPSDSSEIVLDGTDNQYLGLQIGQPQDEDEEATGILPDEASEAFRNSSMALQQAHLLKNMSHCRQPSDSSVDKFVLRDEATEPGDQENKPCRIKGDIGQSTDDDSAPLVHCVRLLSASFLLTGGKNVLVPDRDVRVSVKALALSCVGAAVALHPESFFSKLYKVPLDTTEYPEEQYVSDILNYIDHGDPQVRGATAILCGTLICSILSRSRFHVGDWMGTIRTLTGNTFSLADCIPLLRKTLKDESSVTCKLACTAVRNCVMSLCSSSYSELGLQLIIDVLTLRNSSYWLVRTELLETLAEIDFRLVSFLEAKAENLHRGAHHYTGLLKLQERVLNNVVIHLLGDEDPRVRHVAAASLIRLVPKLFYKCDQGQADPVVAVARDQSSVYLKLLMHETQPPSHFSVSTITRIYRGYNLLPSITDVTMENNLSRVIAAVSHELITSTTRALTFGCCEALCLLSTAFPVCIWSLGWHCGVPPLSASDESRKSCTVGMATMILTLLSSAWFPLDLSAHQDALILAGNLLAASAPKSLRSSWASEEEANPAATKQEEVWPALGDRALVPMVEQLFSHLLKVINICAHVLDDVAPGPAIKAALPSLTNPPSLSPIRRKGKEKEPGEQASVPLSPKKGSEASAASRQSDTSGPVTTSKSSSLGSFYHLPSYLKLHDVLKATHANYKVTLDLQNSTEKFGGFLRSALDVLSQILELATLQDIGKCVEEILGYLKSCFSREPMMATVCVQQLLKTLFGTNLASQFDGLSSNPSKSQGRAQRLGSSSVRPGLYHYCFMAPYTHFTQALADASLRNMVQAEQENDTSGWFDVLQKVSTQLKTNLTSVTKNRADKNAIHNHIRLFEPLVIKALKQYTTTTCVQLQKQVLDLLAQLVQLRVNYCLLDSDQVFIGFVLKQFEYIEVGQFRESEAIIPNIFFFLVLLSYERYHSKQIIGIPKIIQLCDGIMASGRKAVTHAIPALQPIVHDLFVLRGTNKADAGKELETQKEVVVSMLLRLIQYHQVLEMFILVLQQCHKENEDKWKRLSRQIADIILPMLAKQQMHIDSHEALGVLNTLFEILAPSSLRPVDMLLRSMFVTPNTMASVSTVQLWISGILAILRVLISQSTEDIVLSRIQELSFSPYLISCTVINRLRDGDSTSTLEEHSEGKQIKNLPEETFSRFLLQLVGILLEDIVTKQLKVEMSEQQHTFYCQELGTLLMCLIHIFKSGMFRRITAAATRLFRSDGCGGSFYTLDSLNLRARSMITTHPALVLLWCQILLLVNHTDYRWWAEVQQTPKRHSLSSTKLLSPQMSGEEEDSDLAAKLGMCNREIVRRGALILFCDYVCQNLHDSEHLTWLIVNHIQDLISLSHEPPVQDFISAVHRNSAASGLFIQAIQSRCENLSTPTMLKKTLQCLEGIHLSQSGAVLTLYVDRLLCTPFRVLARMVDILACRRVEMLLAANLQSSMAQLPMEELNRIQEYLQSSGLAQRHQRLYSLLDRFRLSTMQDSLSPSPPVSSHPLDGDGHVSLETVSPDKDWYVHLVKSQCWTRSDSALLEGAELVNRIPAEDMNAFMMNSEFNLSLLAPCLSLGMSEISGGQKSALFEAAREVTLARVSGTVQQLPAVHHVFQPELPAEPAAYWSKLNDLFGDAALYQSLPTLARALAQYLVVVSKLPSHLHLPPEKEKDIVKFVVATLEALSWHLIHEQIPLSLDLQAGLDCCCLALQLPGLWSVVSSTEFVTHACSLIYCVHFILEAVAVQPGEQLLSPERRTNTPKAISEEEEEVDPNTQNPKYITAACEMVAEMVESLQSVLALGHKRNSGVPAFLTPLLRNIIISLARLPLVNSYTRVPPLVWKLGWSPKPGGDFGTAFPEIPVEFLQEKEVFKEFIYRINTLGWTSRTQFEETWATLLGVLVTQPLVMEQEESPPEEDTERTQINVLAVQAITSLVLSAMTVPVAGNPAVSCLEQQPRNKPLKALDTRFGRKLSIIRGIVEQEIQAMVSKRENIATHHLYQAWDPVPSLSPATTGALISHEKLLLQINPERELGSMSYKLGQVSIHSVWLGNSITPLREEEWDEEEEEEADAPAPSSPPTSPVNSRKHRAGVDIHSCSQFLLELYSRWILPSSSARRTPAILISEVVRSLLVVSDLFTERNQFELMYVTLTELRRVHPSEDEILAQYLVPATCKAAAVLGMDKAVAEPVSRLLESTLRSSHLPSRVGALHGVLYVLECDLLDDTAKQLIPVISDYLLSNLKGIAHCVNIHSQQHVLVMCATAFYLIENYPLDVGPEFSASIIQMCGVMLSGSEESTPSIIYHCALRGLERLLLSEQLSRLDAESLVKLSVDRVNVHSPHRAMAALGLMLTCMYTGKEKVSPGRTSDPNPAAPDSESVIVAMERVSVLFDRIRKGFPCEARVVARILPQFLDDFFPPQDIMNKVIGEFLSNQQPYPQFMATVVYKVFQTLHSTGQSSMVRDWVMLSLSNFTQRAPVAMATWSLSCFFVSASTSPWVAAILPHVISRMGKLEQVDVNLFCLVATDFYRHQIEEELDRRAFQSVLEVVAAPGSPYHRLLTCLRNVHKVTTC
Pf apPOL inh: Pf-apPOL DNA polymerase inhibition; Recombinant Pf-apPOL, molecular beacon fluorescence, 1.5 h; inhibition, % at 10 µM; hit rate 0.25% among 210,000; AID 1794808
Starred values were filed as active, the others as inactive; / = not tested or not shown; ! = a repeat was not active. Cut-off read from the data, not from the text of the source: active = inhibition above about 50%; inactive = the rest.

SMILES	mHTT-CaM PPI inh	Pf apPOL inh
CCN1CCCn2nc(C3CCN(C(=O)NCCCOC)CC3)cc2C1=O	-7	12
Cc1ccc(C(=O)Nc2c3c(nn2-c2ccccc2C)CSC3)cc1	43	-4
O=C1c2[nH]nc(-c3ccccc3)c2C(c2ccccc2[N+](=O)[O-])N1c1ccccc1 (stereo unspecified)	59*	-1
CC1CCN(c2ccc(N3CCC(C(=O)NCc4ccccn4)CC3)nn2)CC1	71*	-6
O=C(Nc1nnc(-c2ccc(Cl)s2)o1)c1ccc(S(=O)(=O)N2CCCCC2)cc1	-4	-1
O=C(Cc1ccc(Cl)cc1)Nc1nnc(C2CC(=O)N(c3ccc(F)cc3)C2)o1 (stereo unspecified)	71*	-4
COc1ccc(/C=C2\CCCC(C(=O)C(F)(F)F)=C2O)cc1	55*	13
CCCCOc1ccc(C2=N/C(=C/c3cccc([N+](=O)[O-])c3O)C(=O)O2)cc1	4	10
O=[N+]([O-])c1ccccc1C1Nc2c(cccc2[N+](=O)[O-])C2C=CCC21 (stereo unspecified)	65*	5
CCN1c2cc(C)ccc2-n2cccc2C12CCN(C(=O)Nc1cc(F)ccc1F)CC2	51*	1
COCc1[nH]nc2c1C(c1cccs1)C(C#N)=C(N)O2 (stereo unspecified)	-6	/
Cc1ccc(-c2cc(C(=O)N3CCCCCC3)ccn2)s1	4	-5
COc1ccc(-c2nnc(-c3ccc4c(c3)OCO4)o2)c(OC)c1OC	8	5
CC1CCn2c(nc3cc(C(=O)NCCCOC(C)C)ccc32)C1 (stereo unspecified)	-7	-4
Cc1ccccc1CNC(=O)C1CCCN(c2nn3c(=O)c4c(nc3s2)CCCC4)C1 (stereo unspecified)	35	0
O=C(c1ccsc1)N1CCN(c2nnc3c(Cl)cccn23)CC1	32	-1
O=C(Nc1nccn(-c2ccc(F)cc2)c1=O)c1ccccn1	15	-6
CCOC1=NN(c2ccc([N+](=O)[O-])cc2)C(=O)/C1=C/c1ccc(Cl)c(Cl)c1	32	8
Cc1nc(C)c(-c2nnc(NC(=O)CCS(=O)(=O)c3ccccc3)o2)s1	19	5
COc1cc(C2N(c3ccc(Cl)cc3)C(=O)C3CCCN32)cc(OC)c1OC (stereo unspecified)	40	-6
Cc1cc2nc(SCCN3CCCCC3)[nH]c2cc1C	21	-3
COc1ccc(C2Oc3c(OC)cccc3C3CC(c4ccc(C)o4)=NN32)cc1 (stereo unspecified)	83*	-11
O=C(CSc1nc(-c2ccccc2)c(-c2ccccc2)o1)N1CCOCC1	56*!	10
COC(=O)CCN1C(=O)C(=Cc2ccc(O)c(OC)c2)SC1=S	21	-18
CC1c2cccn2CCN1C(=O)Nc1ccc(F)cc1 (stereo unspecified)	19	-8
SMILES	mHTT-CaM PPI inh	Pf apPOL inh
O=C(c1cccc(F)c1)N1CCCC2(CC(c3ccncc3)=CO2)C1 (stereo unspecified)	-3	-2
Cc1cccc(N2CCN(C(=O)c3ccc4c(c3)N(C)C3CCCCN3C4=O)CC2)c1 (stereo unspecified)	2	-1
O=C(Cc1cccc(F)c1)N1CCCC1c1nc(-c2cccc(Cl)c2)no1 (stereo unspecified)	1	1
CC(C)(C)[C@H]1CCC(=O)N([C@H](COc2ccccc2)Cc2ccccc2)CC1	64*	9
COc1cccc(CN2CCc3c(cc(C(=O)Nc4ccccc4OC)n3C)C2)c1	88*	4
COc1ccc(-c2noc(-c3ccc(NC4CCCCC4)nc3)n2)cc1	-6	-4
CCCCC[C@@H](C)N1C[C@@H](COCc2ccccc2)Oc2cc(N3CC[C@@H](N(C)C)C3)ccc2S1(=O)=O	100*	-7
O=C(NCc1ccccc1)c1ccc2ncnc(N3CCOCC3)c2c1	-12	4
COc1ccc(C=C2Oc3cc(OC(=O)C4CC4)cc(C)c3C2=O)c(OC)c1OC	-9	-1
O=C1NC(c2ccc(O)cc2)Nc2sc3c(c21)CCCC3 (stereo unspecified)	57*	-1
CC(=O)N(C1=C(N2CCCCC2)C(=O)c2ccccc2C1=O)c1cccc(Cl)c1	76*	3
CNc1nccc(N2CCC(CC(=O)NCCCN3CCOCC3)CC2)n1	-2	-6
CCN1c2ccccc2C(=O)NC12CCN(C(=O)Cc1ccc(C)cc1)CC2	1	-9
COc1ccc(/C=C2/SC(=Nc3ccc(C)cc3)NC2=O)cc1OC	18	-2
COc1ccccc1N1CCN(c2ccc(C(=O)Nc3cc(F)cc(F)c3)cc2[N+](=O)[O-])CC1	15	0
COc1ccc(S(=O)(=O)N(CC(=O)Nc2ccc(F)cc2)c2ccccc2)cc1	0	-3
COc1ccc(Cc2nnc(C3CCN(S(=O)(=O)c4cccnc4)CC3)s2)cc1	1	-19
CC(C)C12C=CC(C)(CC1)C1C(=O)N(c3ccccc3)C(=O)C12 (stereo unspecified)	-6	-3
O=C(NCc1ccc(Cl)cc1)C1CCN(c2cncnc2N2CCCC2)CC1	70*	-4
CCOc1ccc(-c2nc3s/c(=C\c4cc(Br)ccc4OC)c(=O)n3n2)cc1	-8	55*
CCCCC(=O)N1CCN(c2nc(C(C)C)c3c(c2C#N)CC(C)(C)OC3)CC1	-2	-5
Cc1ccc(O)c(N=Cc2cc(I)ccc2O)c1	63*	5
CC1C(=O)N(Cc2cn(CCC3OCCCO3)nn2)CCS(=O)(=O)N1Cc1ccc(-c2ccc(F)nc2)cc1 (stereo unspecified)	15	-14
C[n+]1ccccc1/C=C/c1ccc(Br)cc1	1	-6
N#CC1=C(SCC(=O)Nc2ccccc2)NC(=O)C(C#N)C12CCCC2 (stereo unspecified)	-3	-4
SMILES	mHTT-CaM PPI inh	Pf apPOL inh
O=C(CSc1ccccc1)N1CCOCC1	-2	-9
CN(C)c1ccc(/C=C/C=C/c2cccc[n+]2C)cc1	46	7
Cc1ccccc1C1=N/C(=C/c2cccc(C(F)(F)F)c2)C(=O)O1	5	4
CC1=C(C(=O)Nc2ccccn2)C(c2cccc(Oc3ccccc3)c2)C2=C(CCCC2=O)N1 (stereo unspecified)	13	7
Cc1ccc(C(=O)N2CCN(S(=O)(=O)c3ccccc3)C2c2ccc(N(C)C)cc2)cc1 (stereo unspecified)	53*	2
CC(C)CCNC(=O)c1cncc(-c2cc(F)ccc2F)c1	-6	0
O=C(c1cccc(N2CCNC(c3ccccc3)C2)n1)N1CCCN(c2ncccn2)CC1 (stereo unspecified)	0	-3
O=C(Nc1ccc2c(c1)OCO2)c1cnn2c1NC(c1cccs1)CC2C(F)(F)F (stereo unspecified)	7	76*
COc1cc(CN2CCc3nc(Nc4ccccc4F)ncc3C2)ccc1OC(C)C	11	-3
Cc1ccc(NCCNC(=O)c2c[nH]c3ccccc23)nn1	-11	-14
CCC(Sc1nc2n[nH]c(C)c2c(=N)n1-c1cccc(Cl)c1)C(=O)NCCOC (stereo unspecified)	61*	-2
CCOc1cc(/C=C2/C(=O)N(c3ccccc3)N=C2C)ccc1O	43	8
O=C(NC1C2CC3CC(C2)CC1C3)c1ccc(Br)cc1 (stereo unspecified)	-4	4
COc1ccc(C2Sc3ccccc3NC3=C2C(=O)c2ccccc23)cc1OC (stereo unspecified)	69*	3
COc1cc(C2C(C#N)=C(N)Oc3n[nH]c(-c4ccc(Cl)c(Cl)c4)c32)ccc1O (stereo unspecified)	99*	-1
CC(C)CCNc1ccc(S(=O)(=O)Cc2ccc(Cl)cc2)nn1	-14	-4
COc1cccc(N(C(C)=O)C2=C(N3CCCC3)C(=O)c3ccccc3C2=O)c1	99*	-12
CCNCCNC(=O)c1c(O)c2cccc3c2n(c1=O)CC3	4	-5
FC(F)(F)c1cccc(-c2nnc(-c3ccc(Oc4cc(Cl)cc(Cl)c4)o3)o2)c1	/	0
